# Laboratory results reported in PubChem BioAssay (Tox21).
# A number with no mark means an inactive call. Results filed as inconclusive are left out. A call without a number means that no potency is given here. Active and inactive are the calls of the source. Unless noted, calls come from the whole dose curve; as a rule, active = well fitted curve in the direction sought with a large enough effect in the repeat runs; inconclusive = weak or mixed curves; inactive = no such curve, though single readings can be large; an effect the other way counts as inactive or inconclusive.
# Tests used:
# [1] = qHTS assay to test for compound auto fluorescence at 535 nm (green) in HEK293 cells (AID 720680)
# [2] = qHTS assay to test for compound auto fluorescence at 460 nm (blue) in HEK293 cell free culture (AID 720681)
# Procedure, shortened: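 Test compounds were pinned into cell-free culture medium (DMEM with 10% FBS) and fluorescence was read directly at Ex/Em 405/460 nm. Signals were expressed as fluorescence equivalents of triamterene, with DMSO vehicle as control.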
# [3] = qHTS assay to test for compound auto fluorescence at 590 nm (red) in HEK293 cell free culture (AID 720683)
# Procedure, shortened: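 Tox21 10K library compounds were pinned into cell-free DMEM with 10% FBS and fluorescence was read at excitation 540 nm. Activity is expressed as Rose Bengal sodium equivalency.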
# [4] = qHTS assay to test for compound auto fluorescence at 590 nm (red) in HepG2 cell free culture (AID 720684)
# Procedure, shortened: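 Readout: intrinsic compound fluorescence at 590 nm emission after 540 nm excitation, scaled to Rose Bengal sodium. Matrix was cell-free MEM with 10% FBS; DMSO vehicle wells served as control.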
# [5] = qHTS assay to test for compound auto fluorescence at 460 nm (blue) in HepG2 cell free culture (AID 720685)
# Procedure, shortened: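 Cell-free plates of MEM plus 10% FBS received 23 nL compound or DMSO vehicle; blue-channel (405/460 nm) intensity scored against triamterene as reference fluorophore.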
# [6] = qHTS assay to test for compound auto fluorescence at 535 nm (green) in HepG2 cell free culture (AID 720686)
# [7] = qHTS assay to test for compound auto fluorescence at 460 nm (blue) in HepG2 cells (AID 720687)
# Procedure, shortened: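 Cells (2,000/well in MEM with 10% FBS) attached overnight at 37 C, then were exposed to compound or DMSO for 1 hr at 37 C, 5% CO2. Fluorescence read at Ex/Em 405/460 nm, expressed as triamterene-equivalent signal.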
# [8] = qHTS assay to identify small molecule antagonists of the glucocorticoid receptor (GR) signaling pathway - cell viability counter screen (AID 720693); note: nearly all actives have a fitted effect of over 55% in size
# [9] = qHTS assay for identifying genotoxic compounds that show differential cytotoxicity against isogenic chicken DT40 cell lines with known DNA damage response pathways - wild type cell line (AID 743012); note: nearly all actives have a fitted effect of over 60% in size; note: potency is the fitted concentration of half-maximal effect
# Procedure, shortened: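 Luminescent ATP viability signal (CellTiter-Glo, 30 min RT) recorded after wild type DT40 cells were incubated with compounds for 40 h at 37 C/5% CO2.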
# [10] = qHTS assay for identifying genotoxic compounds that show differential cytotoxicity against isogenic chicken DT40 cell lines with known DNA damage response pathways - Rev3 mutant cell line (AID 743014); note: nearly all actives have a fitted effect of over 55% in size; note: potency is the fitted concentration of half-maximal effect
# [11] = qHTS assay for identifying genotoxic compounds that show differential cytotoxicity against isogenic chicken DT40 cell lines with known DNA damage response pathways - Rad54/Ku70 mutant cell line (AID 743015); note: nearly all actives have a fitted effect of over 60% in size; note: potency is the fitted concentration of half-maximal effect
# [12] = target: Androgen receptor (Homo sapiens) (UniProt P10275); experiment: qHTS assay to identify small molecule agonists of the androgen receptor (AR) signaling pathway (AID 743036; active = well fitted activation curve with a large enough effect in the signal ratio in the repeat runs, with a control signal flat, not every such curve was filed as active; the % refers to the signal ratio)
# Sequence of Androgen receptor (Homo sapiens) (P10275 whole entry, looked up): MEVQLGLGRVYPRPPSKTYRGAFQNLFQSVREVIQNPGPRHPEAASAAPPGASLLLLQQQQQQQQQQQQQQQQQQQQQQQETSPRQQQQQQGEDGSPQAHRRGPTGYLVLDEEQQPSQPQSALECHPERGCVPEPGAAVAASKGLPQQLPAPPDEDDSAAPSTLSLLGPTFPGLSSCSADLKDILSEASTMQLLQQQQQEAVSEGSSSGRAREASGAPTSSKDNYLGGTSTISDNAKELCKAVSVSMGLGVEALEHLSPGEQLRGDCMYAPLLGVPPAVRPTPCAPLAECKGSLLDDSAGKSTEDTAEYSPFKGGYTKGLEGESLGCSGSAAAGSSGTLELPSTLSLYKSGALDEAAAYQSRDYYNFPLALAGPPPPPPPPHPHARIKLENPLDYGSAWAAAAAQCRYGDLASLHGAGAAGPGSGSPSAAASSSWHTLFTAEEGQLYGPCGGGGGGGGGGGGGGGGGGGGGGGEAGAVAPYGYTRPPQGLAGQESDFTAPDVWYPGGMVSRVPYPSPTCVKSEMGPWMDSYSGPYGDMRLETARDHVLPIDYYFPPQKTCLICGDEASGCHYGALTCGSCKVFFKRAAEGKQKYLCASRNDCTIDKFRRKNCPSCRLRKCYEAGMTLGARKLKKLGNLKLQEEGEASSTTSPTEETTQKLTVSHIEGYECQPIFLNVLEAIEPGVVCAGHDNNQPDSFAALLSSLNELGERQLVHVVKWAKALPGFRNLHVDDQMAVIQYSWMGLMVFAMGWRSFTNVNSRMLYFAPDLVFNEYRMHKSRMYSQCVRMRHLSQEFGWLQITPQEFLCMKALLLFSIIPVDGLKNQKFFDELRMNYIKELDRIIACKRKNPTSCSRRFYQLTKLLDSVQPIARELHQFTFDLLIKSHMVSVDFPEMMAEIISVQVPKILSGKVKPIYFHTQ
# Procedure, shortened: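 In this Tox21 qHTS, 2,000 HEK293 AR-bla cells per well were incubated with compounds for 16 h at 37C and 5% CO2. Fluorescence intensity was recorded 2 h after adding LiveBLAzer B/G FRET substrate at room temperature.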
# [13] = target: Androgen receptor (Homo sapiens) (UniProt P10275); experiment: qHTS assay to identify small molecule agonists of the androgen receptor (AR) signaling pathway using the MDA cell line (AID 743040; note: nearly all actives have a fitted effect of over 20% in size)
# Procedure, shortened: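 Agonist activity is measured as luciferase luminescence in human MDA-kb2 cells whose MMTV reporter responds to both AR and GR. Compounds in DMSO incubate 16 h at 37C, 0% CO2, and ONE-Glo is read after 30 min.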
# [14] = qHTS assay to identify small molecule antagonists of the thyroid receptor (TR) signaling pathway - cell viability counter screen (AID 743064); note: nearly all actives have a fitted effect of over 50% in size; note: potency is the fitted concentration of half-maximal effect
# Procedure, shortened: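 Counter screen for cytotoxicity: compound plus T3 (1 nM final) on GH3.TRE-Luc cells, 23.5 h at 37 °C, then fluorescence viability readout with CellTiter-Fluor.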
# [15] = qHTS assay to identify small molecule antagonists of the androgen receptor (AR) signaling pathway using the MDA cell line - cell viability counter screen (AID 743041; note: nearly all actives have a fitted effect of over 45% in size)
# Procedure, shortened: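 qHTS viability read-out; MDA-kb2 AR-luc; R1881-stimulated; 16 h exposure at 37C, 0% CO2; CellTiter-Fluor, 30 min; fluorescence intensity.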
# [16] = qHTS assay to identify small molecule antagonists of the thyroid receptor (TR) signaling pathway (AID 743065); note: nearly all actives have a fitted effect of over 55% in size; note: potency is the fitted concentration of half-maximal effect
# Procedure, shortened: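 GH3.TRE-Luc rat pituitary cells carrying two TR response elements driving luciferase were plated for 4 h, given compound plus 1 nM T3 (final), and incubated 23.5 h at 37 C. ONE-Glo luminescence measured reporter inhibition; CellTiter-Fluor fluorescence tracked cytotoxicity.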
# [17] = qHTS assay to identify small molecule antagonists of the androgen receptor (AR) signaling pathway - cell viability counter screen (AID 743033; note: nearly all actives have a fitted effect of over 45% in size)
# [18] = target: Glucocorticoid receptor (Homo sapiens) (UniProt P04150); experiment: qHTS assay to identify small molecule agonists of the glucocorticoid receptor (GR) signaling pathway (AID 720691; active = well fitted activation curve with a large enough effect in the signal ratio in the repeat runs, not every such curve was filed as active; the % refers to the signal ratio)
# Sequence of Glucocorticoid receptor (Homo sapiens) (P04150 whole entry, looked up): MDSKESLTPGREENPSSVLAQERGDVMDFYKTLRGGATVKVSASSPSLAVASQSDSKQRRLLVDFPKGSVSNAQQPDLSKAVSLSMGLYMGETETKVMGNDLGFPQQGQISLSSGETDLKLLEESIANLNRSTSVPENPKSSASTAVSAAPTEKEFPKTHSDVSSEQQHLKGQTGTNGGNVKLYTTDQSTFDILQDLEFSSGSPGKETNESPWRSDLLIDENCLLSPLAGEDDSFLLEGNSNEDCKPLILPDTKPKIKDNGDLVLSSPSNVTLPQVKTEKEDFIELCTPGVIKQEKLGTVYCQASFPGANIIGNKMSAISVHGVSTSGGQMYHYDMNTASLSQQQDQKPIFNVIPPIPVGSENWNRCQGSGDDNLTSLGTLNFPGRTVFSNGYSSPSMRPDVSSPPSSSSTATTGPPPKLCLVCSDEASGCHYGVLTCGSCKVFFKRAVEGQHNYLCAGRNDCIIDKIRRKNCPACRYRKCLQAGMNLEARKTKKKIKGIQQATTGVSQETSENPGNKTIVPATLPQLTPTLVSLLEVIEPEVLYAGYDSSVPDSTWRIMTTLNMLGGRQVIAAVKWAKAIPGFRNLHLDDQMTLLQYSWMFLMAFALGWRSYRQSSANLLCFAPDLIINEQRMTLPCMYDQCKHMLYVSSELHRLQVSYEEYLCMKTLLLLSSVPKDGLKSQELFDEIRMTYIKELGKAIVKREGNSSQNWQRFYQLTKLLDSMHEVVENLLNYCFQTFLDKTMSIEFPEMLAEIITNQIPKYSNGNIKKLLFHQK
# Procedure, shortened: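 Cells: GR-bla HeLa, endogenous GR with stably integrated GRE-beta-lactamase reporter. Treatment 18 h, 37 C, compounds delivered in DMSO. Detection via LiveBLAzer B/G FRET substrate, 2 h RT, fluorescence intensity.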
# [19] = target: Glucocorticoid receptor (Homo sapiens) (UniProt P04150); experiment: qHTS assay to identify small molecule antagonists of the glucocorticoid receptor (GR) signaling pathway (AID 720692; active = well fitted inhibition curve with a large enough effect in the signal ratio in the repeat runs, not every such curve was filed as active; the % refers to the signal ratio)
# Procedure, shortened: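 Quantitative HTS in antagonist format: HeLa cells expressing endogenous GR and a stably integrated GRE-bla reporter, stimulated with 5 nM dexamethasone (final) alongside test compounds for 18 h.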
structure (smiles),measurement,setting,value
NCCCN(CCO)CCO,outcome,[1],inactive
same,Potency,[2],inactive
same,outcome,[3],inactive
same,outcome,[4],inactive
same,Potency,[5],inactive
same,outcome,[6],inactive
same,Potency,[7],inactive
same,Potency,[8],inactive
same,Potency,[9],inactive
same,Potency,[10],inactive
same,Potency,[11],inactive
same,outcome,[12],inactive
same,Potency,[13],inactive
same,Potency,[14],inactive
CN(C)CC[C@@H](c1ccc(Br)cc1)c1ccccn1,outcome,[1],inactive
same,Potency,[2],inactive
same,outcome,[3],inactive
same,outcome,[4],inactive
same,Potency,[5],inactive
same,Potency,[7],inactive
same,Potency,[8],inactive
same,Potency,[15],inactive
NC(N)=N/N=C/c1c(Cl)cccc1Cl,outcome,[1],inactive
same,Potency,[2],inactive
same,outcome,[3],inactive
same,outcome,[4],inactive
same,Potency,[5],inactive
same,outcome,[6],inactive
same,Potency,[7],inactive
same,Potency,[8],inactive
same,Potency,[9],11.9 µM (active)
same,Potency,[10],23.7 µM (active)
same,Potency,[11],21.1 µM (active)
same,Potency,[13],inactive
same,Potency,[14],23.7 µM (active)
same,Potency,[16],23.7 µM (active)
O=C(NS(=O)(=O)/C=C/c1cccs1)c1ccc(F)cc1Br,outcome,[1],inactive
same,Potency,[2],inactive
same,outcome,[3],inactive
same,outcome,[4],inactive
same,Potency,[5],inactive
same,outcome,[6],inactive
same,Potency,[7],inactive
same,Potency,[8],inactive
same,Potency,[9],inactive
same,Potency,[10],inactive
same,Potency,[11],inactive
same,Potency,[17],inactive
same,outcome,[12],inactive
same,Potency,[13],inactive
same,Potency,[15],inactive
same,Potency,[14],inactive
same,Potency,[16],inactive
O=C(/C=C/c1ccc(O)c(O)c1)O[C@@H]1C[C@](O)(C(=O)O)C[C@@H](O)[C@H]1O,outcome,[1],inactive
same,Potency,[2],inactive
same,outcome,[3],inactive
same,outcome,[4],inactive
same,Potency,[5],inactive
same,outcome,[6],inactive
same,Potency,[7],inactive
same,Potency,[18],inactive
same,Potency,[19],inactive
same,Potency,[8],inactive
same,Potency,[9],inactive
same,Potency,[10],inactive
same,Potency,[11],inactive
same,Potency,[17],inactive
same,Potency,[15],inactive
same,Potency,[14],inactive
same,Potency,[16],inactive
OC(CCN1CCCCC1)(c1ccccc1)C1CCCCC1 (configuration not stated),outcome,[1],inactive
same,Potency,[2],inactive
same,outcome,[3],inactive
same,Potency,[5],inactive
same,outcome,[6],inactive
same,Potency,[7],inactive
same,Potency,[8],inactive
same,Potency,[9],26.6 µM (active)
same,Potency,[10],inactive
same,Potency,[11],inactive
same,Potency,[15],inactive
same,Potency,[14],inactive
COC(Cc1ccccc1)OC,outcome,[1],inactive
same,Potency,[2],inactive
same,outcome,[3],inactive
same,outcome,[4],inactive
same,Potency,[5],inactive
same,outcome,[6],inactive
same,Potency,[7],inactive
same,Potency,[18],inactive
same,Potency,[19],inactive
same,Potency,[8],inactive
same,Potency,[10],inactive
same,Potency,[11],inactive
same,Potency,[17],inactive
same,Potency,[15],inactive
same,Potency,[16],inactive
Cc1c(Cn2ccnc2)c2ccccc2n1CCC(=O)O,outcome,[1],inactive
same,Potency,[2],inactive
same,outcome,[3],inactive
same,outcome,[4],inactive
same,Potency,[5],inactive
same,outcome,[6],inactive
same,Potency,[7],inactive
same,Potency,[18],inactive
same,Potency,[19],inactive
same,Potency,[8],inactive
same,Potency,[9],inactive
same,Potency,[10],inactive
same,Potency,[11],inactive
same,Potency,[17],inactive
same,Potency,[15],inactive
same,Potency,[14],inactive
same,Potency,[16],inactive
C=C(C)C(=O)OC(C)C,outcome,[1],inactive
same,Potency,[2],inactive
same,outcome,[3],inactive
same,outcome,[4],inactive
same,Potency,[5],inactive
same,outcome,[6],inactive
same,Potency,[7],inactive
same,Potency,[8],inactive
same,Potency,[9],inactive
same,Potency,[10],inactive
same,Potency,[11],inactive
same,Potency,[17],inactive
same,outcome,[12],inactive
same,Potency,[13],inactive
same,Potency,[15],inactive
same,Potency,[14],inactive
same,Potency,[16],inactive
CC[C@]12CCCN3CCc4c(n(c5ccccc45)C(=O)C1)[C@@H]32,"fluorescence, % of fluorescein",[1],0.0475% [at 18.6 µM]
same,"fluorescence, % of fluorescent control",[2],-0.0431% [at 18.6 µM]
same,"fluorescence, % of fluorescent control",[3],-0.702% [at 18.6 µM]
same,"fluorescence, % of Rose Bengal",[4],0.0021% [at 18.6 µM]
same,"fluorescence, % of fluorescent control",[5],0.043% [at 18.6 µM]
same,"fluorescence, % of fluorescein control",[6],-0.019% [at 18.6 µM]
same,"fluorescence, % of fluorescent control",[7],-0.0508% [at 18.6 µM]
same,Potency,[9],4.52 µM (active)
same,Potency,[10],4.52 µM (active)
same,Potency,[11],7.17 µM (active)
same,Potency,[17],inactive
same,Potency,[13],inactive
same,Potency,[15],inactive
same,Potency,[14],8.04 µM (active)
O=C(O)c1cccc(N(Cc2cccnc2)c2ccc(OC(F)F)c(OC(F)F)c2)c1,outcome,[1],inactive
same,Potency,[2],inactive
same,outcome,[3],inactive
same,outcome,[4],inactive
same,Potency,[5],inactive
same,Potency,[7],inactive
same,Potency,[8],inactive
same,Potency,[17],inactive
same,Potency,[13],inactive
same,Potency,[15],inactive
same,Potency,[14],inactive
same,Potency,[16],inactive
